The list is not random: actives were taken first. Their share in the collection is about 22%.
LmPK inh: qHTS Assay for Inhibitors of Leishmania Mexicana Pyruvate Kinase (LmPK); Q27686; purified LmPK, Kinase-Glo ATP luminescence, 1 h; Potency, µM (top dose mostly 57.5 µM), hits mostly inhibitors; 0.37% of 290,000 active
Target sequence (Q27686 whole entry, looked up): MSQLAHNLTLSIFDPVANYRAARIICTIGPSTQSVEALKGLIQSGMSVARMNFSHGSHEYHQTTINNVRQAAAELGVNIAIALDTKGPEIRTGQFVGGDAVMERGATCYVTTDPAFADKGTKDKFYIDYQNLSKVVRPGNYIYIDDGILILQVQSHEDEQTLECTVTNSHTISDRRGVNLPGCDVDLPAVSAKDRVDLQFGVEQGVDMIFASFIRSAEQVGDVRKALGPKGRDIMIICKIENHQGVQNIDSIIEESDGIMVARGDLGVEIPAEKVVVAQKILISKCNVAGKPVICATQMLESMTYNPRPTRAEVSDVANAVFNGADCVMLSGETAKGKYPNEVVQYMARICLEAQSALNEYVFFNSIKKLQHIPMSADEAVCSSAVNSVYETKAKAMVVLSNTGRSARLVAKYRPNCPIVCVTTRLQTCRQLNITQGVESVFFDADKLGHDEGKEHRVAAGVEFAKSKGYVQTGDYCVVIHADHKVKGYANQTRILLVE
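ATP generated from ADP (0.1 mM) and PEP (0.5 mM) by 0.1 nM LmPK over 1 h at room temperature (pH 7.2 imidazole buffer) was detected by coupled luciferase luminescence. Values were normalized to uninhibited and no-enzyme wells.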
Pf growth 96h: Primary qHTS for delayed death inhibitors of the malarial parasite plastid, 96 hour incubation | P. falciparum luciferase reporter growth, 96 h | Potency, µM (top dose mostly 28.7 µM), usual class: inhibitors | 6.9% of 320,000 active | AID 504834, 2011
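Parasite growth measured via integrated firefly luciferase reporter in P. falciparum. Infected erythrocytes at 2% hematocrit, 0.05% parasitemia final were treated 96 hours at 37 C under 5% CO2, and luminescence was read.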
Cycloheximide cs: Cycloheximide Counterscreen for Small Molecule Inhibitors of Shiga Toxin | 12% of 300,000 active | max response, % | AID 2314, 2010 | cell reporter, cycloheximide protein synthesis inhibition counterscreen; in the data active = max response mostly above about 13%, no sharp cut-off; inactive = mostly below about 14%; also: read at 38.3 µM for the half of the compounds with a filed dose
Shiga inhibitor: A qHTS for Small Molecule Inhibitors of Shiga Toxin; Vero cells, Shiga toxin protein synthesis inhibition reporter; 9.2% of 290,000 active; inhibition, % at 38.7 µM; in the data active = inhibition mostly above about 28%, no sharp cut-off; inactive = mostly below about 43%
Pf growth 48h: Primary qHTS for delayed death inhibitors of the malarial parasite plastid, 48 hour incubation; P. falciparum luciferase growth in erythrocytes, 48 h; Potency, µM (series often up to 28.7 µM), hits mostly inhibitors; 5.9% of 310,000 active
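Compounds are pin-transferred into medium, infected erythrocytes (2% hematocrit, 0.1% parasitemia final) are added, and plates sit one parasite generation at 37 C in 5% CO2. Detection reagent is then added and luminescence measured.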
Each line names hits and unclear results; the compound was inactive in the other large screens. Unless noted, calls follow the shape of the dose curve; as a rule, active = well fitted inhibition curve with a large enough effect; inconclusive = small, poorly fitted or top-dose-only effect, or another doubt; inactive = no such curve, though single readings can be large or run the other way.

C=C(C)C1CC=C(C)CC1 (configuration not stated)	none (no result: LmPK inh, Cycloheximide cs, Shiga inhibitor)
O=C(Nc1ccc(N2CCOCC2)cc1)c1cccc2ccccc12	none
Cc1cc(N)n2nc(-c3ccccc3)cc2n1	LmPK inh 15.8µM, Cycloheximide cs 59.9, Shiga inhibitor 89.1
CCC(C)NC(=O)c1ccccc1-c1nc2ccccc2[nH]1 (configuration not stated)	none
CC(=O)N1CCN(c2ccc(NC(=O)c3ccc4c(c3)OCCO4)cc2Cl)CC1	Cycloheximide cs 27.8
CCN(CC)CCN(Cc1cc2cc(C)ccc2[nH]c1=O)C(=O)Nc1ccccc1OC	Pf growth 48h inconclusive (no result: Pf growth 96h)
CC(=O)Nc1nc(C)c(-c2csc(Nc3ccc(O)cc3)n2)s1	Pf growth 96h inconclusive, Cycloheximide cs 14.7, Pf growth 48h 2.62µM
COc1cc(C(=O)NCC2CCCO2)ccc1OCc1ccc(Cl)cc1Cl (configuration not stated)	Pf growth 96h 11.7µM, Pf growth 48h 11.7µM (no result: LmPK inh, Cycloheximide cs, Shiga inhibitor)
OC(CNCc1cccnc1)COc1ccc2ccccc2c1 (configuration not stated)	none
O=C(CN1CCC(NC(=O)c2ccccc2Cl)CC1)NCc1ccco1	none
COc1ccc(C(=O)Nc2ccc3ccccc3n2)cc1OC	Pf growth 96h inconclusive, Cycloheximide cs 29.2 (no result: Shiga inhibitor)
Cc1cccc2nc(CNC(=O)C3CCC(=O)N(Cc4ccccc4F)C3)cn12 (configuration not stated)	none
Nc1nnc(/C=C/c2ccccc2)s1	Cycloheximide cs 44.4, Shiga inhibitor 37.5
COc1ccc(C(=O)NCCCN2CCOCC2)cc1	Pf growth 96h inconclusive
CCCn1c(C2CCCN2c2nc(-c3cccc(Br)c3)cs2)nc2ccccc21 (configuration not stated)	Pf growth 96h 1.9µM, Pf growth 48h inconclusive
Cc1cc(C2=NNC(=NCCc3ccccc3)SC2)c(C)n1CC1CCCO1 (configuration not stated)	Pf growth 96h inconclusive, Cycloheximide cs 46, Shiga inhibitor 194, Pf growth 48h inconclusive
COc1cccc(C2CCCCN2Cc2nc(-c3ccc(C)o3)oc2C)c1 (configuration not stated)	Cycloheximide cs 31.4, Shiga inhibitor 78.8
CC(C)C(=O)Nc1cccnc1	none
O=C(O)/C=C/c1cn(Cc2ccccc2)nc1-c1cccnc1	none
COc1ccc(CNC(=O)[C@H](C)NC(=O)C2CCN(S(=O)(=O)c3ccccc3)CC2)cc1	Pf growth 96h inconclusive
COc1ccc(-c2c(C3C4C=CCCC4(C)C(=O)N3Cc3ccccc3)ccc3ccccc23)cc1OC (configuration not stated)	none (no result: LmPK inh, Pf growth 96h, Pf growth 48h)
Cc1nc2ccc(NC(=O)NCCO)cc2s1	Cycloheximide cs 20
O=C(CCN1C(=O)C2C3CCC(C3)C2C1=O)Nc1ccc(F)cc1 (configuration not stated)	none
C=CCn1c(-c2ccccc2)n[nH]c1=S	Pf growth 96h inconclusive
O=C1N=C2SCCN2/C1=C\c1ccccc1Cl	none
Cc1ccc(C(=O)/C=C/c2ccc3c(c2)OCO3)o1	LmPK inh inconclusive, Cycloheximide cs 49, Shiga inhibitor 52
COc1ccc(N(CC(=O)N2CCc3ccccc32)S(=O)(=O)c2c(C)nn(C)c2C)cc1	Pf growth 96h 8.3µM (no result: Pf growth 48h)
Cc1ccc(C(=O)C(c2ccccc2)N2Cc3ccccc3C2=N)cc1 (configuration not stated)	Pf growth 96h 10.4µM, Pf growth 48h inconclusive
O=C(C[n+]1cc(-c2ccc(F)cc2)n2c1CCC2)OCc1ccccc1	none
CC(C)CSc1nnc2c(n1)[nH]c1ccccc12	Pf growth 96h inconclusive, Cycloheximide cs 32 (no result: Pf growth 48h)
CC1=C(C(=O)Nc2ccccc2)C(c2cccnc2)n2nc(-c3cccnc3)nc2N1 (configuration not stated)	none
COCCNCC(=O)Nc1ccc(C)c(S(=O)(=O)N2CCCCC2)c1	none
NC(=O)c1cccnc1Nc1cccc([N+](=O)[O-])c1	Cycloheximide cs 48.3, Shiga inhibitor 84.2
CN(C(=O)c1ccc(Br)o1)C1(C)CCS(=O)(=O)C1 (configuration not stated)	Pf growth 96h inconclusive
COc1ccc(OCC(=O)Nc2ccccc2C(=O)NC2CC2)cc1	none (no result: LmPK inh, Cycloheximide cs, Shiga inhibitor)
CCOc1ccc2c(c1)C(N(CCN1CCOCC1)C(=O)Nc1ccccc1)CC(C)(C)O2 (configuration not stated)	none
N=C1c2ccccc2CN1NC(=O)CC12CC3CC(CC(C3)C1)C2	Pf growth 96h 1.9µM, Pf growth 48h inconclusive
O=c1c2ccccc2cnn1-c1ccc2ccccc2c1	Cycloheximide cs 33.3, Shiga inhibitor 98.1 (no result: Pf growth 96h)
O=C(NC1CCCC1)c1cc(-c2ccc(Cl)cc2)on1	Cycloheximide cs 27, Shiga inhibitor 59
Cn1cc(Cl)c(-c2n[nH]c(=S)n2-c2ccccc2)n1	none
CC(C)C1O/C(=N/C(=O)Nc2ccc(Cl)c(Cl)c2)NC1=O (configuration not stated)	Pf growth 96h inconclusive, Pf growth 48h 12µM
O=c1oc2ccccc2c(O)c1CN1CCCCC1	Pf growth 96h 15µM
Cc1c(Cl)cccc1N=Cc1ccc([N+](=O)[O-])s1	Pf growth 96h inconclusive, Pf growth 48h inconclusive
Cc1cccc(N(C)S(=O)(=O)c2nnc(NC(=O)c3ccco3)s2)c1	Pf growth 96h inconclusive
O=[N+]([O-])c1ccc(N/N=C/c2ccc(OCc3cccc4ccccc34)cc2)nc1	Pf growth 96h 7.38µM, Cycloheximide cs 18.0, Pf growth 48h inconclusive
CCOC(=O)N1CCN(S(=O)(=O)c2ccc(C(=O)Nc3sc4c(c3C(N)=O)CCN(CC)C4)cc2)CC1	Pf growth 48h inconclusive
CCOC(=O)N1C/C(=C\c2ccccc2)C(=O)/C(=C/c2ccccc2)C1	Pf growth 96h inconclusive, Cycloheximide cs 41.4, Shiga inhibitor 23.6, Pf growth 48h 4.65µM
CC1Cc2nc(SCC(=O)N3CCN(c4ccccc4)CC3)n(CCc3ccccc3)c(=O)c2S1 (configuration not stated)	Pf growth 96h inconclusive, Pf growth 48h 9.3µM
O=C(NC1CC1)c1cc2cc3ccccc3nc2s1	Pf growth 96h 13.1µM, Cycloheximide cs 40.8, Shiga inhibitor 98.9
Cc1ccc(C(C)NC(=O)C23CC4CC(CC(C4)C2)C3)cc1 (configuration not stated)	Pf growth 96h 0.59µM
CCOC(=O)c1c(C)oc2c1c1c(c3ccccc32)OCN(CCCC(=O)O)C1	Cycloheximide cs 62, Shiga inhibitor 89

From PubChem BioAssay
